Test results from PubChem BioAssay (Tox21).
Results filed as inconclusive are left out. Active and inactive are the calls of the source. Unless noted, calls come from the whole dose curve; as a rule, active = well fitted curve in the direction sought with a large enough effect in the repeat runs; inconclusive = weak or mixed curves; inactive = no such curve, though single readings can be large; an effect the other way counts as inactive or inconclusive.

Columns and labels:
[1] = qHTS assay to identify small molecule antagonists of the estrogen receptor alpha (ER-alpha) signaling pathway using the BG1 cell line in the presence of 0.1 nM 17-beta-estradiol - cell viability counter screen (AID 1259241); note: nearly all actives have a fitted effect of over 40% in size; note: potency is the fitted concentration of half-maximal effect
Method in brief: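 Estradiol-stimulated (0.1 nM) VM7Luc4E2 cells exposed to compounds 22 hr; viability measured by fluorescence of cleaved CellTiter-Fluor substrate after 30 min.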

[2] = target: Estrogen receptor (Homo sapiens) (UniProt P03372); test: qHTS assay to identify small molecule antagonists of the estrogen receptor alpha (ER-alpha) signaling pathway using the BG1 cell line in the presence of 0.1 nM 17-beta-estradiol (AID 1259244); note: nearly all actives have a fitted effect of over 50% in size; note: potency is the fitted concentration of half-maximal effect
Method in brief: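 VM7Luc4E2; 4xERE-luciferase; 0.1 nM E2 final; 22 h co-incubation, 37C; ONE-Glo luminescence after 30 min at room temperature.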

[3] = qHTS assay to identify small molecule phospholipidosis (PLD) inducers (AID 1259344; active = well fitted curve in the direction sought with a large enough effect; an effect the other way counts as inactive or inconclusive)
Method in brief: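 HepG2 cells on collagen I, attached 4 h at 37 C, were co-treated with compound and LipidTOX Red dye for 24 h at 37 C, then fixed with paraformaldehyde plus Hoechst 33342 and imaged by high-content microscopy for phospholipid accumulation.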

[4] = qHTS assay to identify small molecule HDAC inhibitors (AID 1259364);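 note: wild-type HCT-116 cells with endogenous class I/II HDAC activity; top concentration of the series differs between compounds; nearly all actives have a fitted effect of over 45% in size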
Method in brief: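 Relative class I and II HDAC activity is taken from the luminogenic signal in HCT-116 cells, with compound exposure 2 hr and reagent development 30 min at room temperature.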

[5] = qHTS assay to identify small molecule HDAC inhibitors - cell viability counter screen (AID 1259365); note: series mostly up to about 92 µM; nearly all actives have a fitted effect of over 50% in size
Method in brief: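 After overnight seeding at 1,500 cells per well, wild-type HCT-116 cultures took up compounds in DMSO for 2hr at 37 C. Viable cell content came from luminescence with CellTiter-Glo.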

[6] = qHTS assay to identify small molecule agonists of the sonic hedgehog signaling (Shh) pathway - cell viability counter screen (AID 1259366); note: nearly all actives have a fitted effect of over 50% in size; note: potency is the fitted concentration of half-maximal effect
Method in brief: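 Same-well cytotoxicity read. Gli1-Luc reporter 3T3 cells; compounds 24hr, 37C/5% CO2; CellTiter-Fluor fluorescence.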

[7] = qHTS assay to identify small molecule antagonists of the sonic hedgehog signaling (Shh) pathway - cell viability counter screen (AID 1259367); note: nearly all actives have a fitted effect of over 55% in size; note: potency is the fitted concentration of half-maximal effect
Method in brief: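 NIH/3T3-derived Gli1-Luc reporter cells (2,000 per well) rested 4 hr at 37 C, then received DMSO compounds plus conditioned medium. After 23 hr of treatment, CellTiter-Fluor was added for 1 hr at 37C and fluorescence read.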

[8] = qHTS assay to identify small molecule agonists of the sonic hedgehog signaling (Shh) pathway (AID 1259368; calls by dose curve;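 note: NIH/3T3-derived 3T3Gli1-Luc cells carrying a stable Gli1-driven firefly luciferase reporter; series mostly up to about 92 µM; nearly all actives have a fitted effect of over 15% in size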)
Method in brief: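 Mouse fibroblast (NIH/3T3) reporter cells with stably integrated Gli1-Luc were treated 24 hr with compound; firefly luciferase luminescence served as the read-out.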

[9] = qHTS assay to identify small molecule antagonists of the androgen receptor (AR) signaling pathway using the MDA cell line in the presence of 0.5 nM R1881 - cell viability counter screen (AID 1259242); note: nearly all actives have a fitted effect of over 45% in size; note: potency is the fitted concentration of half-maximal effect
Method in brief: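 R1881 at 0.5 nM final stimulated MDA-kb2 cells during 16 hr compound treatment at 37C. Cytotoxicity read: CellTiter-Fluor fluorescence after 30 min.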

[10] = target: Androgen receptor (Homo sapiens) (UniProt P10275); test: qHTS assay to identify small molecule antagonists of the androgen receptor (AR) signaling pathway using the MDA cell line in the presence of 0.5 nM R1881 (AID 1259243); note: nearly all actives have a fitted effect of over 50% in size; note: potency is the fitted concentration of half-maximal effect
Method in brief: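 We exposed MDA-kb2 cells to compounds under 0.5 nM R1881 stimulation for 16 hr at 37C and quantified MMTV-driven luciferase by luminescence.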
% is set by controls: 0 for no effect and ±100 for the full control effect.

Estrogen receptor (Homo sapiens), sequence (P03372 whole entry, looked up): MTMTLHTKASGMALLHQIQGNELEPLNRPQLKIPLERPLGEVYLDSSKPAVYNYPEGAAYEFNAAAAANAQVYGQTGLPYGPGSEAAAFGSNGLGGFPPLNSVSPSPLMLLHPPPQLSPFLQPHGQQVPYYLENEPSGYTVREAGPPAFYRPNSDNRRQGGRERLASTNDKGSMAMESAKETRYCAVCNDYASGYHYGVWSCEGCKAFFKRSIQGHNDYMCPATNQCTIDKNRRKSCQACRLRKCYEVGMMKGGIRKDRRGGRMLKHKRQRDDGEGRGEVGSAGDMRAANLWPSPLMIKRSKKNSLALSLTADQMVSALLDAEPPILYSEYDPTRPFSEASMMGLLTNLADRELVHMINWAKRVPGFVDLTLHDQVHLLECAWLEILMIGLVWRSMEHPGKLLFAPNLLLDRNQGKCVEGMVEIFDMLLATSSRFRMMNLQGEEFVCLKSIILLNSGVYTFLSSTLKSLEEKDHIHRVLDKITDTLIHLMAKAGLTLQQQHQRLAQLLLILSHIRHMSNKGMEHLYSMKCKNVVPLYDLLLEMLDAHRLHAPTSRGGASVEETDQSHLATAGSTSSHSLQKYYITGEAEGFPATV
Androgen receptor (Homo sapiens), sequence (P10275 whole entry, looked up): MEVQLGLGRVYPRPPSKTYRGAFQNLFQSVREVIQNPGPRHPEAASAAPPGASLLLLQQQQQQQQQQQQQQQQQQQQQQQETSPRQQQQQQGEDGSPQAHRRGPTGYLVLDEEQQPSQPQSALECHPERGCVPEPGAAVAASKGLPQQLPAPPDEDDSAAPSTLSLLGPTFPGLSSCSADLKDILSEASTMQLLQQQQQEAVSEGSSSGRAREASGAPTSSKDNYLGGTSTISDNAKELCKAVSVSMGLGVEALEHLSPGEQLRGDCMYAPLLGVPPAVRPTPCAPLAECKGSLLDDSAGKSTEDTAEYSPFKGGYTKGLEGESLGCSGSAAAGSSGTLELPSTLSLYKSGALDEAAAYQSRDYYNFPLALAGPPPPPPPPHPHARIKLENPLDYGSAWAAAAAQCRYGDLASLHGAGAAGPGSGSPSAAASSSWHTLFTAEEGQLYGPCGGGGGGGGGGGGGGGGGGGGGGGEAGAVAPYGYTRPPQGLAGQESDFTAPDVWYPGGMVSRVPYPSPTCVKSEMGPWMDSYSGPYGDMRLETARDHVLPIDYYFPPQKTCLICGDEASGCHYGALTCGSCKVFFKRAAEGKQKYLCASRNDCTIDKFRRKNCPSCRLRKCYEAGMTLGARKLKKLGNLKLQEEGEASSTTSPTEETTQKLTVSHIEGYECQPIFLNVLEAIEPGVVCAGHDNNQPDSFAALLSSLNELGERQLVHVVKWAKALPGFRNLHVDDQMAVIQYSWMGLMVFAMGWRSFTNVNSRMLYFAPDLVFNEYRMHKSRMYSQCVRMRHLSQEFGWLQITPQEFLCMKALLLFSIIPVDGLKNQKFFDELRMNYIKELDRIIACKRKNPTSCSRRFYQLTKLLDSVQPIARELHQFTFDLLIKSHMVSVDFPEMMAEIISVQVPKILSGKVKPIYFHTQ

CC(C)c1c(CN(C)C(C)Cc2ccccc2)n(C)n(-c2ccccc2)c1=O (configuration not stated)
inactive: Potency [1] | Potency [2] | outcome [3] | Potency [4] | Potency [5] | Potency [6] | Potency [7] | Potency [8]

O.O.O.O=C([O-])[C@H]([O-])[C@@H]([O-])C(=O)[O-].O=C([O-])[C@H]([O-])[C@@H]([O-])C(=O)[O-].[K+].[K+].[Sb+3].[Sb+3]
active: Potency [1] 48.8 µM
inactive: Potency [2] | Potency [4] | Potency [5] | Potency [6] | Potency [7] | Potency [8]

CCCCN(CCCC)C(=S)[S-].CCCCN(CCCC)C(=S)[S-].[Ni+2]
inactive: Potency [1] | Potency [9] | Potency [4] | Potency [5] | Potency [6] | Potency [7] | Potency [8]

CC(C)C(Nc1ccc(C(F)(F)F)cc1Cl)C(=O)OC(C#N)c1cccc(Oc2ccccc2)c1 (configuration not stated)
inactive: Potency [1] | Potency [2] | Potency [4] | Potency [5] | Potency [6] | Potency [7]

C[C@H]1[C@H](c2ccc(Cl)cc2)SC(=O)N1C(=O)NC1CCCCC1
inactive: Potency [1] | Potency [4] | Potency [5] | Potency [6] | Potency [7] | Potency [8]
active: Potency [10] 48.6 µM

CCN(CC)CCN1C(=O)CN=C(c2ccccc2F)c2cc(Cl)ccc21
inactive: Potency [1] | Potency [2] | Potency [4] | Potency [5] | Potency [6] | Potency [7] | Potency [8]

CN1C2CCC(C)(C)C1CC(OC(=O)C(O)(c1cccs1)c1cccs1)C2 (configuration not stated)
inactive: Potency [1] | Potency [9] | Potency [4] | Potency [5] | Potency [7] | Potency [8]

COc1ccc(Cc2nccc3cc(OC)c(OC)cc23)cc1OC
inactive: Potency [1] | outcome [3] | Potency [4] | Potency [5] | Potency [7] | Potency [8]
active: Potency [10] 6.68 µM

CCOP(=S)(OCC)SC(CCl)N1C(=O)c2ccccc2C1=O (configuration not stated)
inactive: Potency [1] | Potency [9] | Potency [4] | Potency [5] | Potency [6] | Potency [7] | Potency [8]

COc1ccc2c(c1OC)C(=O)O[C@@H]2[C@H]1c2cc3c(cc2CCN1C)OCO3
active: Potency [6] 2.41 µM | Potency [7] 3.03 µM
inactive: Potency [9] | Potency [10] | Potency [4] | Potency [5] | Potency [8]

CC1(C)C(C=C(Cl)Cl)C1C(=O)OC(C#N)c1ccc(F)c(Oc2ccccc2)c1 (configuration not stated)
inactive: Potency [9] | Potency [2] | Potency [4] | Potency [5] | Potency [6] | Potency [7] | Potency [8]

CCOP(=O)(OCC)Oc1cc(C)nc(C(C)C)n1
inactive: Potency [1] | Potency [4] | Potency [5] | Potency [6] | Potency [7] | Potency [8]

Nc1cc(Cl)ccc1Cl
inactive: Potency [1] | Potency [4] | Potency [5] | Potency [6] | Potency [7] | Potency [8]

CSSC
inactive: Potency [1] | Potency [4] | Potency [5] | Potency [6] | Potency [7] | Potency [8]

CO/N=C(/C1=NOCCO1)c1ccccc1Oc1ncnc(Oc2ccccc2Cl)c1F
active: Potency [9] 17.2 µM | Potency [2] 4.85 µM
inactive: Potency [4] | Potency [5] | Potency [6] | Potency [7] | Potency [8]

CCCCn1cc[n+](C)c1 (tested in a mixture with another compound)
inactive: Potency [1] | Potency [4] | Potency [5] | Potency [6] | Potency [7] | Potency [8]

ClC1=C(Cl)[C@]2(Cl)[C@H]3[C@H]([C@@H]4C=C[C@H]3C4)[C@@]1(Cl)C2(Cl)Cl
inactive: Potency [1] | Potency [4] | Potency [5] | Potency [6] | Potency [7] | Potency [8]

C=Cc1cccc(CCl)c1
inactive: Potency [9] | Potency [2] | Potency [4] | Potency [5] | Potency [6] | Potency [7] | Potency [8]

Cc1ccc(C)c2ccccc12
inactive: Potency [9] | Potency [10] | Potency [4] | Potency [5] | Potency [6] | Potency [7] | Potency [8]

Cc1cnc2c(C(=O)O)c(Cl)ccc2c1
inactive: Potency [9] | Potency [2] | Potency [4] | Potency [5] | Potency [6] | Potency [7] | Potency [8]

Clc1c(Cl)c(Cl)c(Cl)c(Cl)c1Cl
inactive: activity change, negative = cytotoxicity [1] 2.59% [at 8.39 µM] | activity change, negative = inhibition [4] 1.74% [at 8.39 µM] | activity change, negative = cytotoxicity [5] 0.165% [at 8.39 µM] | viability change, negative = cytotoxic [6] 1.7% [at 8.39 µM] | viability change, negative = cytotoxic [7] 2.78% [at 8.39 µM] | activity change [8] -0.252% [at 8.39 µM, stronger effect = higher value]

Cc1c([N+](=O)[O-])c(C)c([N+](=O)[O-])c(C(C)(C)C)c1[N+](=O)[O-]
inactive: Potency [9] | Potency [2] | Potency [4] | Potency [5] | Potency [6] | Potency [7] | Potency [8]

CCC(OC(C)=O)C(CC(C)NC)(c1ccccc1)c1ccccc1 (configuration not stated)
inactive: Potency [4] | Potency [5] | Potency [8]
active: Potency [9] 43.6 µM | Potency [10] 27.5 µM | Potency [6] 34.7 µM | Potency [7] 61.6 µM

CCC[CH2][Sn]([CH2]CCC)([CH2]CCC)[CH2]CCC
inactive: Potency [4] | Potency [8]
active: Potency [1] 19.3 µM | Potency [6] 13.7 µM | Potency [7] 21.7 µM

Fc1ccc(C(OCCN2CCN(CCCc3ccccc3)CC2)c2ccc(F)cc2)cc1
active: Potency [9] 23.7 µM | Potency [10] 8.41 µM | Potency [2] 23.7 µM | Potency [6] 18.8 µM | Potency [7] 21.1 µM
inactive: outcome [3] | Potency [4] | Potency [5] | Potency [8]

N#Cc1ccc(N(CC(N)=O)CC(F)(F)F)cc1C(F)(F)F
inactive: Potency [9] | Potency [2] | Potency [4] | Potency [5] | Potency [6] | Potency [7] | Potency [8]

CC[N+]1(CC)CCC(OC(=O)C(O)(c2ccccc2)c2ccccc2)C1 (configuration not stated)
inactive: Potency [9] | Potency [2] | Potency [4] | Potency [5] | Potency [6] | Potency [7] | Potency [8]
